Results from PubChem BioAssay (EPA / NIEHS).
Inconclusive results are not listed. Active and inactive are the calls of the source. Rule for the calls: active = hit-call score of the fitted dose curve at least 0.9, where 1 is the maximum; inconclusive = response in the unintended direction; inactive = score below 0.9.

The molecules below were run against Peroxisome proliferator-activated receptor gamma (Homo sapiens) (UniProt P37231) (assay: ATG_PPARg_TRANS: Attagene TRANS-FACTORIAL HepG2 Assay for human Peroxisome Proliferator-activated Receptor-gamma (PPARg) (AID 2283007)).
Peroxisome proliferator-activated receptor gamma (Homo sapiens), sequence (P37231 whole entry, looked up, the tested form may be a part): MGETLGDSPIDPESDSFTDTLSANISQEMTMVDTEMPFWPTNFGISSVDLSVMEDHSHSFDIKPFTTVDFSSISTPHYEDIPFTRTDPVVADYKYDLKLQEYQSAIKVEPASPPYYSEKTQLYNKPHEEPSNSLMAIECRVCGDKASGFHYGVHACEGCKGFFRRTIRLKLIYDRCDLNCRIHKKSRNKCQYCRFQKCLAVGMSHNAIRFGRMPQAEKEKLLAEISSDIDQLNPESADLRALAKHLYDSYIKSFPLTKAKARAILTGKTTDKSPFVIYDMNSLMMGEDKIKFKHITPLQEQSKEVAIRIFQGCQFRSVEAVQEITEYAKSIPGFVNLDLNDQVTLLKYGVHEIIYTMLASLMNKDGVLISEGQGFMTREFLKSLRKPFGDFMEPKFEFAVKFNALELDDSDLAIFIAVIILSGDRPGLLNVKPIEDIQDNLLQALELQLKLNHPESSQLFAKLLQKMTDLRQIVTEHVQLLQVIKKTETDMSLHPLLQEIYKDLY
Outline: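 Chimeric NR-Gal4 transactivation is measured in transiently transfected HepG2 cells by reporter mRNA induction at 24 h. Detection uses RT-PCR with fluorescent labelling and capillary electrophoresis; DMSO defines baseline.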

SMILES	outcome	AC50
C[Si]1(C)O[Si](C)(C)O[Si](C)(C)O1	inactive	–
CC(C)(C)CC(C)(C)c1ccc(OCCOCC[N+](C)(C)Cc2ccccc2)cc1	inactive	–
CCCCCCC(CO)CCCC (configuration not stated)	inactive	–
O=C1OC2(c3ccccc31)c1ccc(O)c(Br)c1Oc1c2ccc(O)c1Br	inactive	–
O=[N+]([O-])c1ccc(O)cc1C(F)(F)F	–	38.7 µM (active)
CCC(C)c1cc([N+](=O)[O-])cc([N+](=O)[O-])c1OC(=O)OC(C)C (configuration not stated)	–	0.774 µM (active)
[O-]n1ccccc1=S.[O-]n1ccccc1=S.[Zn+2]	inactive	–
CCc1ccc(O)cc1	inactive	–
NCCNc1cccc2ccccc12	–	125 µM (active)
CCc1cc(Cc2cc(CC)cc(C(C)(C)C)c2O)c(O)c(C(C)(C)C)c1	–	7.31 µM (active)
COc1cc(Cl)c(OC)cc1N	inactive	–
CCCCCCCC/C=C\CCCCCCCC(=O)OCC	–	50.5 µM (active)
Nc1ccc2cc(S(=O)(=O)O)cc(O)c2c1N=Nc1ccccc1C(F)(F)F	inactive	–
c1ccc2cc(Nc3ccc(Nc4ccc5ccccc5c4)cc3)ccc2c1	inactive	–
NC(=S)NNC(N)=S	inactive	–
Nc1ccc(N)c2c1C(=O)c1ccccc1C2=O	–	11.3 µM (active)
CCCCCCC(O)CCCCCCCCCCC(=O)O (configuration not stated)	–	14.2 µM (active)
IC(I)I	inactive	–
CN(C)C(=S)SC(=S)N(C)C	–	20.9 µM (active)
O=C(O)c1ccc(O)cc1	inactive	–
CCCCCCCCCCCC(=O)OC[C@@H](O)[C@H]1OC[C@H](O)[C@H]1O	inactive	–
CCCCCCCCCCCCCCCC(=O)OC/C=C(C)/C=C/C=C(C)/C=C/C1=C(C)CCCC1(C)C	–	37.9 µM (active)
